Records with an inconclusive call do not appear. Where a call stands in place of a potency, no number is given. Active and inactive are the calls of the source. Calls follow the shape of the dose curve; as a rule, active = well fitted inhibition curve with a large enough effect in the main read-out, with a control signal flat (not every such curve was filed as active); inconclusive = small, poorly fitted or top-dose-only effect, or effect the other way, or a change in a side signal; inactive = no such curve, though single readings can be large or run the other way.
experiment: Nrf2 qHTS screen for inhibitors: Validation (AID 493153); conditions: A549 ARE-Fluc reporter, 18-24 h; Potency: luciferase luminescence; viability change: measured here: cytotoxicity max response; luciferase luminescence, at 46.1 µM (top of the series)
Summary of the method: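 Dose-response validation uses reporter A549 cells with firefly luciferase under an antioxidant response element. Compounds stay on cells 18-24 h at 37°C, and luminescence indicates Nrf2-driven transcription.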

Row | SMILES | Potency | viability change [%]
1 | NC(=O)c1cn(Cc2c(F)cccc2F)nn1 | inactive | -8.96
2 | CN1CCN(CC(=O)N2c3ccccc3C(=O)Nc3cccnc32)CC1 | inactive | 11.6
3 | CCOC(=O)C1=C(C)NC(C)=C(C(=O)OC)C1c1cccc([N+](=O)[O-])c1 (stereo unspecified) | inactive | 9.17
4 | CC(C)COCC(CN(Cc1ccccc1)c1ccccc1)N1CCCC1 (stereo unspecified) | inactive | 2.97
5 | CN(C)C(=O)Oc1ccc[n+](C)c1 | inactive | -10.4
6 | CCCC(C(=O)OCCN(CC)CC)(c1ccccc1)c1ccccc1 | inactive | -7.4
7 | CCn1ccnc1CC1COc2ccccc2O1 (stereo unspecified) | inactive | -1.46
8 | NC1=NCC2c3ccccc3Cc3ccccc3N12 (stereo unspecified) | inactive | 6.37
9 | Cc1nc2c([nH]1)c(=O)n(C)c(=O)n2Cc1ccco1 | inactive | -1.43
10 | COc1cc(C(=O)OCCCN2CCCN(CCCOC(=O)c3cc(OC)c(OC)c(OC)c3)CC2)cc(OC)c1OC | inactive | -0.03
11 | Cc1nc2ccccn2c(=O)c1CCN1CCC(C(=O)c2ccc(F)cc2)CC1 | inactive | -13.1
12 | Cc1cccc(C)c1NC(=O)C(C)N (stereo unspecified) | inactive | 3.48
13 | C#CCN(C)CCCOc1ccc(Cl)cc1Cl | inactive | -1.92
14 | CC(C)[N+](C)(CCOC(=O)C1c2ccccc2Oc2ccccc21)C(C)C | inactive | -4.32
15 | COc1ccc(CN(CCN(C)C)c2ccccn2)cc1 | inactive | 0.301
16 | CN1C[C@H](C(=O)N[C@]2(C)O[C@@]3(O)[C@@H]4CCCN4C(=O)[C@H](Cc4ccccc4)N3C2=O)C[C@@H]2c3cccc4[nH]cc(c34)C[C@H]21 | inactive | -1.86
17 | CNC1(C)C2CCC(C2)C1(C)C (stereo unspecified) | inactive | 3.39
18 | CCOC(=O)C1=C(C)NC(C)=C(C(=O)OC)C1c1cccc(Cl)c1Cl (stereo unspecified) | inactive | -3.98
19 | CCCCNc1c(C(=O)OCC)c(C)nc2c1cnn2CC | inactive | 2.43
20 | Nc1nc(N)c2nc(-c3ccccc3)c(N)nc2n1 | inactive | 5.44
21 | CC1=C(C)C(=O)C(CCCCC#CCCCC#CCO)=C(C)C1=O | inactive | 5.77
22 | CN1C(=O)CC[C@H]1c1cccnc1 | inactive | 0.268
23 | Cc1nc2sccn2c(=O)c1CCN1CCC(=C(c2ccc(F)cc2)c2ccc(F)cc2)CC1 | inactive | -8.03
24 | CN(C)CCCN1c2ccccc2Sc2ccc(C(F)(F)F)cc21 | inactive | 0.635
25 | COc1cc(Cc2cnc(N)nc2N)cc(OC)c1OC | inactive | 1.71
26 | C[C@@H](O)[C@H]1C(=O)N2C(C(=O)O)=C(SCCN=CN)C[C@H]12 | inactive | -3.32
27 | CN(C)[C@@H]1C(=O)C(C(N)=O)=C(O)[C@@]2(O)C(=O)C3=C(O)c4c(O)ccc(Cl)c4[C@@H](O)[C@H]3C[C@@H]12 | inactive | 4.27
28 | C[C@]12CCC(=O)C=C1CC[C@@H]1[C@@H]2C(=O)C[C@@]2(C)[C@H]1CC[C@]2(O)C(=O)CO | inactive | 8.98
